Experimental data published in PubChem BioAssay.
Several values for one entry are separate records, joined by “and”; a condition that tells them apart may be missing. Equal values may be shown once. Activity calls are given as the source filed them.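 Rule for the calls: active = inhibition at or above 50% relative to wild type and mutant plate controls; inactive = inhibition below 50%.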

Assay: inhibitors of Chlamydomonas gravitaxis, primary screen, whole organism, Chlamydomonas reinhardtii, WT vs cilia-less mutant, absorbance, 96-well (AID 463189);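 note: 0% = wild type cc124 cells in DMSO and 100% = ciliumless bld1 mutant cells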
Settings: OD600 absorbance, 2 days, at 10 µM, hits give high values

Row | Compound | inhibition
1 | CN1CCC(c2c[nH]c3ccc(O)cc23)CC1 | 4.07% (inactive)
2 | NC(N)=Nc1ccc2[nH]c3c(c2c1)C[C@@]1(O)[C@H]2Cc4ccc(O)c5c4[C@@]1(CCN2CC1CC1)[C@H]3O5 | -0.588% (inactive)
3 | C[N+]1(C)C2CC(OC(=O)[C@H](CO)c3ccccc3)CC1C1OC12 (stereo partly drawn) | -8.63% (inactive) and 9.74% (inactive)
4 | O=C(O)c1nn(Cc2ccc(Cl)cc2Cl)c2ccccc12 | -0.768% (inactive)
5 | c1ccc2c(c1)[I+]c1ccccc1-2 | 152% (active)
6 | CC(N)Cc1c[nH]c2ccc(O)cc12 (stereo not drawn) | 7.26% (inactive)
7 | Clc1ccc(C(c2ccc(Cl)cc2)n2cc[n+](CC(OCc3ccc(Cl)cc3Cl)c3ccc(Cl)cc3Cl)c2)cc1 (stereo not drawn) | 133% (active)
8 | C[N+]1(C)C2CCC1CC(OC(=O)c1c[nH]c3ccccc13)C2 (stereo not drawn) | 8.92% (inactive)
9 | NC1CC1c1ccccc1 (stereo not drawn) | 9.58% (inactive)
10 | O=C1C=CC(=O)C=C1 | -11.2% (inactive)
11 | NCC(O)c1cc(O)c(O)cc1F (stereo not drawn) | 1.21% (inactive)
12 | C[C@@H]1O[C@@H](O[C@H]2C[C@@H](O)[C@]3(CO)[C@@H]4C(CC[C@]3(O)C2)[C@@]2(O)CC[C@H](C3COC(=O)C3)[C@@]2(C)C[C@H]4O)[C@H](O)[C@H](O)[C@H]1O (stereo partly drawn) | 0.796% (inactive)
13 | CNCCc1ccc(O)c(O)c1 | 8.08% (inactive)
14 | NNC(=O)c1ccc(O)cc1 | -10.7% (inactive)
15 | CNCCc1c[nH]c2ccc(O)cc12 | 8.6% (inactive)
16 | CCCN1CCc2cccc3c2[C@H]1Cc1ccc(O)c(O)c1-3 | 0.62% (inactive)
17 | NC(=O)CN1CCCC1=O | -12.5% (inactive)
18 | NCC#Cc1ccccc1 | 1.68% (inactive)
19 | CC12CCC3C(CCC4=C(O)C(=O)CCC43C)C1CCC2=O (stereo not drawn) | 12.9% (inactive)

Row | Compound | inhibition
20 | CN(C(=O)Cc1ccc(Cl)c(Cl)c1)C(CN1CCCC1)c1cccc(OCC(=O)O)c1 (stereo not drawn) | 4.68% (inactive)
21 | Clc1ccc(N2CC3CCC(C2)N3)nn1 | 1.03% (inactive)
22 | CC(N)[C@H](O)c1ccc(O)c(O)c1 (stereo partly drawn) | 1.5% (inactive)
23 | c1ccc(CCCN2CCN(CCOC(c3ccccc3)c3ccccc3)CC2)cc1 | 20% (inactive)
24 | CC(Cc1ccc(O)cc1)NCC(O)c1cc(O)cc(O)c1 (stereo not drawn) | 1.02% (inactive)
25 | CC(C)c1cccc(C(C)C)c1O | -3.28% (inactive)
26 | CO[C@H]1CC=C2CCN3CCC4=C(CC(=O)OC4)[C@]23C1 | 0.879% (inactive)
27 | COc1cc(C(O)CN)ccc1O (stereo not drawn) | 2.77% (inactive)
28 | CCCN1CC[C@@H]2c3cc(O)ccc3CC[C@@H]21 | -3.65% (inactive)
29 | COc1cc(C=C(C#N)C#N)cc(O)c1O | 10.5% (inactive)
30 | NC(=O)c1ccc(OCC(O)CN2CC=C(c3ccc(F)cc3)CC2)cc1 (stereo not drawn) | -9.43% (inactive)
31 | COc1ccc2c(c1OC)C(=O)O[C@H]2[C@@H]1c2cc3c(cc2CCN1C)OCO3 | -6.11% (inactive)
32 | Cc1cccc(C)c1NC1=NCCCS1 | 6.94% (inactive)
33 | O=C1CCCN1CC#CCN1CCCC1 | 7.02% (inactive)
34 | CCS(=O)(=O)Nc1cccc(C(=C2CCCCC2)c2cnc[nH]2)c1 | 2.69% (inactive)
35 | CC(=O)NCCc1c[nH]c2ccccc12 | 7.09% (inactive)
36 | C[N+]1(C)CCOC(O)(c2ccc(-c3ccc(C4(O)C[N+](C)(C)CCO4)cc3)cc2)C1 (stereo not drawn) | 1.34% (inactive)
37 | C=CCN1CC[C@]23CCCCC2[C@H]1Cc1ccc(O)cc13 (stereo partly drawn) | 7.64% (inactive)
38 | NC(C(=O)O)c1cc(=O)[nH]o1 (stereo not drawn) | 6.42% (inactive)
